Test [1] can be described thus: ATG_M_32_CIS: Attagene CIS-FACTORIAL HepG2 Assay for M32 Transcription Factor (Internal Marker) (AID 2282949).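 Also: background control marker of the multiplexed CIS panel rather than a real target.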 The note with it: HepG2 Attagene cis-factorial M32 reporter, mRNA; actives raise or lower the signal. A digest of the protocol:
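Following 24 h chemical exposure of HepG2 cells transiently expressing cis-promoter reporter constructs, reporter transcript levels were determined by RT-PCR with fluorescent labelling and capillary electrophoresis, then fitted bidirectionally against DMSO.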

Test [2] can be described thus: ATG_M_06_CIS: Attagene CIS-FACTORIAL HepG2 Assay for M06 Transcription Factor (Internal Marker) (AID 2282950). The note with it: HepG2 Attagene CIS-FACTORIAL M06 internal marker reporter; actives raise or lower the signal. A digest of the protocol:
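Internal background marker within multiplexed cis-reporter HepG2 system. Cells transiently transfected, dosed 24 h; reporter mRNA measured by RT-PCR, HpaI digestion and capillary electrophoresis. Bidirectional fit relative to DMSO.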

The target of test [3] is Hypoxia-inducible factor 1-alpha (Homo sapiens) (UniProt Q16665). In words: ATG_HIF1a_CIS: Attagene CIS-FACTORIAL HepG2 Assay for human Hypoxia Inducible Factor 1 (HIF1A) (AID 2282951). Particulars: HepG2 Attagene cis-factorial HIF1a reporter transcription; actives raise or lower the signal. A digest of the protocol: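 Measures endogenous transcription-factor activity through cis-regulated reporter mRNA in HepG2. Cells dosed 24 h; transcripts quantified by RT-PCR with 6-FAM-labelled products separated by capillary electrophoresis; DMSO serves as negative control.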
Chain of Hypoxia-inducible factor 1-alpha (Homo sapiens) (Q16665 whole entry, looked up): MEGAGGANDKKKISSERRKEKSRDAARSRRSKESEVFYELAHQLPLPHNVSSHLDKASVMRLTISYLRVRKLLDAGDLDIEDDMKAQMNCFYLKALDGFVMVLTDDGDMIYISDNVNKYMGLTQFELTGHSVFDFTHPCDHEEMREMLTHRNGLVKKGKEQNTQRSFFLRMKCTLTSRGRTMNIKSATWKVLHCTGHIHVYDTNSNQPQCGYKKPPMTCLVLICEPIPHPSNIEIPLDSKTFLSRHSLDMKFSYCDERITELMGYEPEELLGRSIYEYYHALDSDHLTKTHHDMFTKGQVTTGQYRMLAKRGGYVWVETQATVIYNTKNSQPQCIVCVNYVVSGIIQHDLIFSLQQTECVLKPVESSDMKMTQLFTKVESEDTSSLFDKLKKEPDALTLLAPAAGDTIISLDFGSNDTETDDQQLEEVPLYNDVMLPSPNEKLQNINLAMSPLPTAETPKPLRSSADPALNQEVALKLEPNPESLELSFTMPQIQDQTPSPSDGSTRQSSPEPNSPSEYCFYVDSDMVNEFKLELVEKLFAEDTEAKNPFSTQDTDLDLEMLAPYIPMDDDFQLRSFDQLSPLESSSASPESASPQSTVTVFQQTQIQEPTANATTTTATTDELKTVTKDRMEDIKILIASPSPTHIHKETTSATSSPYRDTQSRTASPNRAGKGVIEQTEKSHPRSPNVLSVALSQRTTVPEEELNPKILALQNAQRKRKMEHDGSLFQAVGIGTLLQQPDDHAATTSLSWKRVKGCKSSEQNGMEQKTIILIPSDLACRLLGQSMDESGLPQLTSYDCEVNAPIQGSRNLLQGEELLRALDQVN

Test [4] deals with Hepatocyte nuclear factor 6 (Homo sapiens) (UniProt Q9UBC0). Kind of test: ATG_HNF6_CIS: Attagene CIS-FACTORIAL HepG2 Assay for human Hepatocyte Nuclear Factor 6 (HNF6) (AID 2282952). Particulars: HepG2 Attagene cis-factorial HNF6 reporter transcription; actives raise or lower the signal. A digest of the protocol: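 HepG2, transient MRTU transfection (cis promoters); 24 h chemical exposure; total RNA → oligo(dT) RT → PCR → 6-FAM labelling → HpaI cut → CE; bidirectional fit vs DMSO.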
Chain of Hepatocyte nuclear factor 6 (Homo sapiens) (Q9UBC0 whole entry, looked up): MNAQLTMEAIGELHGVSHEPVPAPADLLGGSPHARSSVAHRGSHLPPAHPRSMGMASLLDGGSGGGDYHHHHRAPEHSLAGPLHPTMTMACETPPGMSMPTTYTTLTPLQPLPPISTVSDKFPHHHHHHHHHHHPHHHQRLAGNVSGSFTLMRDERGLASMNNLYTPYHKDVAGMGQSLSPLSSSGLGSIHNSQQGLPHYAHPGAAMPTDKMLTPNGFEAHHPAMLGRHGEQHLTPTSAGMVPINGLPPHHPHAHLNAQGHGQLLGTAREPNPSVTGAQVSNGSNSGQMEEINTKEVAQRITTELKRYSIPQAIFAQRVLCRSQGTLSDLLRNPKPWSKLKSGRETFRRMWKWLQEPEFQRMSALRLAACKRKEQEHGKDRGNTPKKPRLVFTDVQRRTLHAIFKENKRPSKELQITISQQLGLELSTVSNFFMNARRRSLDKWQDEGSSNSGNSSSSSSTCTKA

Test [5] has as its target Heat shock factor protein 1 (Homo sapiens) (UniProt Q00613). Kind of test: ATG_HSE_CIS: Attagene CIS-FACTORIAL HepG2 Assay for human Heat Shock Transcription Factor 1 (HSE) (AID 2282953). The note with it: HepG2 HSE cis-reporter, Attagene RNA transcription; actives raise or lower the signal. A digest of the protocol: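 HepG2 cells transfected with cis-promoter reporter units sensing endogenous transcription factor activity; reporter mRNA quantified 24 h post-dose by RT-PCR and capillary electrophoresis of 6-FAM-labelled products. Bidirectional fitting against DMSO.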

Test [6] can be described thus: ATG_MRE_CIS: Attagene CIS-FACTORIAL HepG2 Assay for human Metal Responsive Element (MRE) (AID 2282954). Particulars: HepG2 MRE cis-reporter transcription, Attagene multiplex; actives raise or lower the signal. A digest of the protocol:
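HepG2 cells transiently transfected with multiple cis-element reporter units measure endogenous MTF1-driven transcription. After 24 h compound exposure, reporter mRNA is quantified by RT-PCR with 6-FAM labelling, HpaI digestion and capillary electrophoresis; bidirectional fits versus DMSO.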

Test [7] is described as follows: ATG_PBREM_CIS: Attagene CIS-FACTORIAL HepG2 Assay for human Phenobarbital-responsive Enhancer Module (PBREM) (AID 2282955). Particulars: HepG2 PBREM cis-reporter, Attagene multiplexed transcription; actives raise or lower the signal. Put shortly:
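Fluorescence of labelled reporter cDNA fragments, resolved by capillary electrophoresis, gives mRNA induction in transfected HepG2 cells treated for 24 h; DMSO serves as negative control and baseline.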

Test [8] addresses Paired box protein Pax-6 (Homo sapiens) (UniProt P26367). Kind of test: ATG_Pax6_CIS: Attagene CIS-FACTORIAL HepG2 Assay for human Paired Box 6 (PAX6) (AID 2282956). The note with it: HepG2 CIS-FACTORIAL PAX6 reporter transcription, RNA readout; actives raise or lower the signal. A digest of the protocol:
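After twenty-four hours of chemical exposure, transfected HepG2 cells are harvested for RNA. Cis-promoter reporter transcripts are amplified, fluorescently labelled and sized by capillary electrophoresis, with gain and loss of signal scored against DMSO.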

The nature of test [9]: ATG_PXRE_CIS: Attagene CIS-FACTORIAL HepG2 Assay for human Pregnane X Receptor Element (PXRE) (AID 2282957). The note with it: HepG2 Attagene CIS-FACTORIAL PXRE reporter, mRNA; actives raise or lower the signal. A digest of the protocol: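 Transfect HepG2 with MRTUs (cis promoter elements); dose chemical, incubate 24 h; isolate RNA, RT with oligo(dT), PCR, 6-FAM label, HpaI cut, CE. Gain/loss fit vs DMSO.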

A short description of test [10]: ATG_PPRE_CIS: Attagene CIS-FACTORIAL HepG2 Assay for human Peroxisome Proliferator-activated Response Element (PPRE) (AID 2282958). The note with it: HepG2 PPRE cis-element reporter, Attagene transcription factor profiling; actives raise or lower the signal. Put shortly:
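Cells are first transfected transiently with the multiplexed reporter library, then dosed for 24 h. Total RNA is reverse-transcribed, amplified, fluorescently end-labeled and HpaI-cut before capillary electrophoresis; activity is fitted bidirectionally against DMSO controls.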

Test [11] can be described thus: ATG_RORE_CIS: Attagene CIS-FACTORIAL HepG2 Assay for human RAR-related Orphan Receptor Element (RORE) (AID 2282959). Particulars: HepG2 Attagene cis-factorial RORE reporter, mRNA; actives raise or lower the signal. A digest of the protocol:
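Cells were HepG2 carrying transfected cis-regulated reporter constructs, dosed for 24 hours. Total RNA was reverse-transcribed and reporter cDNA amplified, fluorescently labeled and sized by capillary electrophoresis. Activity was fitted bidirectionally relative to DMSO.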

A short description of test [12]: ATG_Sox_CIS: Attagene CIS-FACTORIAL HepG2 Assay for human SRY-box transcription factor (SOX) (AID 2282960). Particulars: HepG2 Attagene cis-factorial SOX reporter, mRNA; actives raise or lower the signal. A digest of the protocol:
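Transient MRTU transfection of HepG2; 24 h compound incubation; TriZol RNA, oligo(dT) RT, PCR, 6-FAM primer extension, HpaI cut, CE. Bidirectional fit, DMSO = baseline.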

Test [13] deals with Transcription factor Sp1 (Homo sapiens) (UniProt P08047). Kind of test: ATG_Sp1_CIS: Attagene CIS-FACTORIAL HepG2 Assay for human Specificity Protein 1 (Sp1) (AID 2282961). The note with it: HepG2 Sp1 cis-reporter transcription, actives raise or lower the signal. Put shortly:
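Endogenous Sp1 activity was gauged in human liver HepG2 cells bearing transfected reporter units under a cis-regulating promoter. After 24 h dosing, reporter mRNA was quantified by RT-PCR with capillary electrophoresis, and activity fitted bidirectionally versus DMSO.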

Test [14] is described as follows: ATG_SREBP_CIS: Attagene CIS-FACTORIAL HepG2 Assay for human Sterol Regulatory Element Binding (SREBP) (AID 2282962). Particulars: HepG2 Attagene cis-factorial SREBP reporter, mRNA; actives raise or lower the signal. Put shortly: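 Twenty-four hours after chemical dosing of transfected HepG2 cultures, reporter RNA was converted to cDNA, amplified, end-labelled with 6-FAM and resolved by capillary electrophoresis. Responses were fitted relative to DMSO.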

Test [15] has as its target Signal transducer and activator of transcription 3 (Homo sapiens) (UniProt P40763). Kind of test: ATG_STAT3_CIS: Attagene CIS-FACTORIAL HepG2 Assay for human Signal Transducer and Activator of Transcription 3 (STAT3) (AID 2282963). The note with it: HepG2, Attagene cis-factorial STAT3 reporter transcription; actives raise or lower the signal. A digest of the protocol:
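HepG2 cells transiently transfected with cis-element-driven multiple reporter transcription units; after 24 h chemical exposure, reporter mRNA measured by RT-PCR, 6-FAM primer-extension labelling, HpaI digestion and capillary electrophoresis. Bidirectional fitting versus DMSO baseline.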

The nature of test [16]: ATG_TA_CIS: Attagene CIS-FACTORIAL HepG2 Assay for human TA Basal Promoter (AID 2282964). Particulars: HepG2 Attagene CIS-factorial TA basal promoter reporter; actives raise or lower the signal. A digest of the protocol:
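HepG2 cells transiently transfected with multiple reporter units under cis promoter elements, reporting endogenous transcription factor activity; this endpoint tracks the TA basal promoter as background control. Reporter mRNA after 24 h dosing measured by RT-PCR/capillary electrophoresis; bidirectional fits versus DMSO.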

Test [17] in a line: ATG_TCF_b_cat_CIS: Attagene CIS-FACTORIAL HepG2 Assay for human T-Cell-Factor with beta-catenin (TCF/b-cat) (AID 2282965). Particulars: HepG2 TCF/beta-catenin cis-reporter transcription, actives raise or lower the signal. A digest of the protocol:
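Using capillary electrophoresis as the read-out, labelled reporter cDNA fragments from transiently transfected HepG2 were sized and quantified. Exposure lasted 24 hours; activity in either direction was referenced to DMSO.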

The nature of test [18]: ATG_TAL_CIS: Attagene CIS-FACTORIAL HepG2 Assay for human TAL Basal Promoter (AID 2282966).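 Also: background control endpoint measuring basal TAL promoter reporter mRNA not a specific factor.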 Particulars: HepG2 Attagene cis-factorial TAL promoter reporter; actives raise or lower the signal. A digest of the protocol:
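Fluorescence of labelled reporter cDNA fragments, resolved by capillary electrophoresis, gave the readout. Human HepG2 liver cells carried transiently transfected cis-element reporter units and were treated for 24 hours; activity was fitted bidirectionally against DMSO.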

Test [19] is described as follows: ATG_TGFb_CIS: Attagene CIS-FACTORIAL HepG2 Assay for human Transforming Growth Factor (TGF) (AID 2282967). Particulars: HepG2 Attagene CIS TGFb reporter, mRNA transcription; actives raise or lower the signal. Put shortly: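 HepG2 cells transiently transfected with cis-promoter-driven multiple reporter units measure endogenous TF activity; reporter mRNA quantified at 24 h by RT-PCR, FAM labeling, HpaI digestion and capillary electrophoresis. Bidirectional fit vs DMSO.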

Test [20] in a line: ATG_VDRE_CIS: Attagene CIS-FACTORIAL HepG2 Assay for human Vitamin D Receptor Element (VDRE) (AID 2282968). Particulars: HepG2 VDRE cis-reporter transcription, actives raise or lower the signal. A digest of the protocol:
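HepG2 cells transiently transfected with cis-element reporter units, dosed 24 h; reporter mRNA measured by RT-PCR, 6-FAM labeling, HpaI digestion and capillary electrophoresis. Activity fitted bidirectionally against DMSO baseline.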

Activity calls are given as the source filed them. The calls were made as follows: active = hit-call score of the fitted dose curve at least 0.9, where 1 is the maximum; inactive = score below 0.9.

Chain of Transcription factor Sp1 (Homo sapiens) (P08047 whole entry, looked up): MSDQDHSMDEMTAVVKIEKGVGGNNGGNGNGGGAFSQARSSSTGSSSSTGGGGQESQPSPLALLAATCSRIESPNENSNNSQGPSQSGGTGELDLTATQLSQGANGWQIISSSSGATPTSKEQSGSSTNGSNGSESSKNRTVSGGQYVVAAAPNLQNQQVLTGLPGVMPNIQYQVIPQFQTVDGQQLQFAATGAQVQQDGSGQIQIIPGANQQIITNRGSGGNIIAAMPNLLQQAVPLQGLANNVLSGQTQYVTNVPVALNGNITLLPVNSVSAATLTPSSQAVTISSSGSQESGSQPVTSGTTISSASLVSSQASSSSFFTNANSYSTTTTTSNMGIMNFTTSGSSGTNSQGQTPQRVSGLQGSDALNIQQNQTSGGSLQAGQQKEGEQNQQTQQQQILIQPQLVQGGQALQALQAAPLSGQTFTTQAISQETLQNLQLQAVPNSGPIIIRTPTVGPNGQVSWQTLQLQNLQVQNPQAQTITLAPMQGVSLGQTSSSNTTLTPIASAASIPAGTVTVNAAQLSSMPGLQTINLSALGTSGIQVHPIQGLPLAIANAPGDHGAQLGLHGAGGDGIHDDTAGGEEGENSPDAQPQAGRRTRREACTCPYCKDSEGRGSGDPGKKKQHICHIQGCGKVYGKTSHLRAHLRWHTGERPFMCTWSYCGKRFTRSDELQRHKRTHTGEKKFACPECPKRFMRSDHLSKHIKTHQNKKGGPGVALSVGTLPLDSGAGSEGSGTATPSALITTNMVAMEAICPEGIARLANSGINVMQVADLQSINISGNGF
Chain of Signal transducer and activator of transcription 3 (Homo sapiens) (P40763 whole entry, looked up): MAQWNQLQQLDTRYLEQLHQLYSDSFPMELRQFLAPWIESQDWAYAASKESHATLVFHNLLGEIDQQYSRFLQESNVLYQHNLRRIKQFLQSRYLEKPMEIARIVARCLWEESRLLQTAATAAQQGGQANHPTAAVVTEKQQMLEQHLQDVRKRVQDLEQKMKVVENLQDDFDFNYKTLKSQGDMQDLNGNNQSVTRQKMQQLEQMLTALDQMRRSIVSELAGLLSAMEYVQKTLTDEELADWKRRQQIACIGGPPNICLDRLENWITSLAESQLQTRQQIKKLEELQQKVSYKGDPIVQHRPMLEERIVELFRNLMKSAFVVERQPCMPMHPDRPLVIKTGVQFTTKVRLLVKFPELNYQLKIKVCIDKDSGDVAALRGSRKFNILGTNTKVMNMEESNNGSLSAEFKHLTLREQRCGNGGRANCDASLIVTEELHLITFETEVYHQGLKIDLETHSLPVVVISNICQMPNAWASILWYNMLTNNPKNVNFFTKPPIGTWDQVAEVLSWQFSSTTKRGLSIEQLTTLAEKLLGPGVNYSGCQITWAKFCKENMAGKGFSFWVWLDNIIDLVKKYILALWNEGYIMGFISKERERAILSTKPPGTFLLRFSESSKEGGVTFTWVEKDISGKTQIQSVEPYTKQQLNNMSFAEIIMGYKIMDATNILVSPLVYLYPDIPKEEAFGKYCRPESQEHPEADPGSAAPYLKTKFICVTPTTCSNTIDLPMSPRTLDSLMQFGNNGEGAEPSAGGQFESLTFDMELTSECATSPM
Chain of Paired box protein Pax-6 (Homo sapiens) (P26367 whole entry, looked up): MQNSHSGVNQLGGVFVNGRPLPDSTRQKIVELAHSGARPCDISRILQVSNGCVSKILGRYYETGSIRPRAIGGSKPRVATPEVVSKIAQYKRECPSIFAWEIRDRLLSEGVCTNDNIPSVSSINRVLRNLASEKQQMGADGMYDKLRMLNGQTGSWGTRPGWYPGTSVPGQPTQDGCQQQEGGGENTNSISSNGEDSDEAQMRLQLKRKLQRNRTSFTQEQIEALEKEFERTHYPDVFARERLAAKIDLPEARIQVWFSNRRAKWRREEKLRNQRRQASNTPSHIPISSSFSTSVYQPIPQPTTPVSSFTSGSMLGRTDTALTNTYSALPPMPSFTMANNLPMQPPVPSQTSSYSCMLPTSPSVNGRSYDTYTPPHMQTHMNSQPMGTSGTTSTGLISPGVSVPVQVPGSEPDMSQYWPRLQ
Chain of Heat shock factor protein 1 (Homo sapiens) (Q00613 whole entry, looked up): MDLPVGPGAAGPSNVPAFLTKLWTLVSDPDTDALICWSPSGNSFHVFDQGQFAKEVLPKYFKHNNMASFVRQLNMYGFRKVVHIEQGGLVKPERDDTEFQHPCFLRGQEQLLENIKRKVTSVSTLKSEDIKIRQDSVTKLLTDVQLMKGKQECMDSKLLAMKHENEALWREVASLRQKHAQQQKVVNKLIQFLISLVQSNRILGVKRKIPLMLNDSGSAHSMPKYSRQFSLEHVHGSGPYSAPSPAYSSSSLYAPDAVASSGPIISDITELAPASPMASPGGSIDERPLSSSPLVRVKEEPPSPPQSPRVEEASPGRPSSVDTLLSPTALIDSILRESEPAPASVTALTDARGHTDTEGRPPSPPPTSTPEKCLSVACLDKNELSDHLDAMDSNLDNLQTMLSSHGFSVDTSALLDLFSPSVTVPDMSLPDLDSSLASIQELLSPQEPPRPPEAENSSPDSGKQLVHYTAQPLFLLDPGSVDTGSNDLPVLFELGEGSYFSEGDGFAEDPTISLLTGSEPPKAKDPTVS

In the case of `O=C1c2ccc(O)c(O)c2C(=O)c2c(O)ccc(O)c21`, the molecule was called inactive in test [1], in [2], in test [4], in test [5], in test [6] and in test [7]. In addition, the molecule was classed as inactive in test [8], in test [10], in test [11], in test [12], in [13] and in [14]. Moreover, the molecule was called inactive in test [15], in test [16], in test [17], in [18], in [19] and in [20]. For the same molecule, the AC50 in test [3] was 12.6 µM (active); in [9], 13.5 µM (active).
Consider `CC1COCc2cc3c(cc21)C(C)(C)C(C)C3(C)C` (stereo not given), for which the half-maximal activity concentration (AC50) in test [1] is 163 µM (active); in [5], 147 µM (active); in test [6], 144 µM (active); in [8], 160 µM (active); in [9] it was 1.23 µM (active); in [11], 164 µM (active). The AC50 in [12] is 73.2 µM (active); in test [13], 100 µM (active); in test [15], 176 µM (active); in [16] it was 168 µM (active); in [18], 144 µM (active); in [20], 50.7 µM (active). For the same molecule, the molecule was called inactive in [2], in test [3], in [4], in test [7], in test [10] and in test [14]. Besides, the result in test [17] and in test [19] was inactive.
For `C=CCOCC(CO)(CO)CO`, the molecule was classed as inactive in test [1], in test [2], in [3], in test [4], in [5] and in [6]. The outcome in test [7], in test [8], in test [10], in test [11], in test [12] and in test [13] was inactive. Also, the outcome in test [14], in test [15], in test [16], in [17], in test [18] and in test [19] was inactive. In addition, the call in [20] was inactive. Besides, the concentration at half-maximal activity (AC50) in test [9] is 25.3 µM (active).
Take `COc1ccccc1NC(=O)c1cc2ccccc2cc1O`: the outcome in [1], in test [2], in test [10], in test [11], in test [15] and in test [16] was inactive. In addition, the outcome in test [18] and in test [19] was inactive. Moreover, the half-maximal activity concentration (AC50) was 22.7 µM (active) in test [3]; 137 µM (active) in test [4]; 57.3 µM (active) in [5]; 23.3 µM (active) in test [6]; 6.07 µM (active) in test [7]; 54.8 µM (active) in test [8]. The AC50 in test [9] was 1.63 µM (active); in test [12], 100 µM (active); in [13], 27.7 µM (active); in test [14], 55.5 µM (active); in test [17], 123 µM (active); in test [20], 6.49 µM (active).
